# In PubChem BioAssay AID651820 (National Center for Advancing Translational Sciences (NCATS), 2012):
# Where “and” joins values, the source holds several entries; their conditions need not be identical. Identical values can stand only once. Screen size: about 340,000 compounds; about 12,000 (3.5%) were called active. Roughly 18% stayed inconclusive and do not appear here. Calls come from the whole dose curve; as a rule, active = well fitted inhibition curve with a large enough effect; inconclusive = small, poorly fitted or top-dose-only effect, or another doubt; inactive = no such curve, though single readings can be large or run the other way. The list comes from a sample in which actives are over-represented; it also holds similar structures and randomly drawn compounds. Where a call stands in place of a potency, no number is given. More than one record can exist for a structure, and the calls need not agree.
# Experiment: qHTS Assay for Inhibitors of Hepatitis C Virus (HCV)
# Conditions: Huh7.5.1 HCVcc-Cre infection, luciferase reporter, 44 h; series mostly up to 41.8 µM
# Procedure, shortened: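 A cell-based infection assay in which seeded cells (1,000 per well) receive test compound after 4 h, are inoculated with HCVcc-Cre at approximately 0.5 moi, and are incubated 44 h before luminescence detection.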
# Potency is the fitted concentration of half-maximal effect.
row,Compound,Potency
1,CC(Cc1ccccc1)NCCC(c1ccccc1)c1ccccc1 (stereo not given),10 µM (active)
2,C[C@]12C=CC(=O)C=C1CC[C@@H]1[C@@H]2C(=O)C[C@@]2(C)[C@H]1CC[C@]2(O)C(=O)CO,inactive and 2.82 µM (active)
3,COCCCn1c(SCC(=O)Nc2oc(C)c3c(C)n[nH]c(=O)c23)nc2sc3c(c2c1=O)CCC3,inactive
4,CC1(C)Cc2c(cnn2-c2cccc(F)c2)C(NC(=O)c2cc[n+]([O-])cc2)C1 (stereo not given),inactive
5,Cc1ccc(S(=O)(=O)N2CCN(C(=O)c3cc(S(=O)(=O)N4CCOCC4)ccc3F)CC2)cc1,inactive
6,COc1ccc(-c2nnc(SCC(=O)c3cccs3)o2)c(OC)c1,inactive
7,COc1ccc(C(=O)NC2=NCCS2)c(OC)c1,inactive
8,O=C(Nc1ccccc1)N1CCC(C(=O)N2CCN(Cc3ccccc3)CC2)CC1,inactive
9,CC1CCN(CCC(=O)Nc2ccccc2)CC1,inactive
10,C=CC1C(OC2OC(CO)C(O)C(O)C2O)OC=C(C(=O)OC)C1CC1CC(=O)CC(CC(=O)CCc2ccc(O)cc2)O1 (stereo not given),inactive
11,O=C(CCN1c2ccccc2Sc2ccccc21)Nc1ccccc1,12.6 µM (active)
12,CC(C)CN1CC(C)C(=O)N(c2ccccc2)C1=S (stereo not given),inactive
13,COC(=O)c1cc(Oc2ccc(S(=O)(=O)N3CCOCC3)cc2[N+](=O)[O-])cc(C(=O)OC)c1,inactive
14,O=C(CCN1CCCCC1)NCC(=O)Nc1ccc(Br)cc1C(=O)c1ccccc1,10 µM (active)
15,COC(=O)C1=CO[C@@H](O[C@@H]2O[C@H](CO)[C@@H](O)[C@H](O)[C@H]2O)C2C1C[C@H](O)[C@@H]2C (stereo not given in full),2.51 µM (active)
16,CC(=O)NCC(=O)NC1CCCc2c1cnn2-c1ccccc1F (stereo not given),inactive
17,Cc1cc(C)c(C)c(S(=O)(=O)Nc2cccnc2)c1C,inactive
18,Cc1cccc(NC(=S)NC(=O)c2ccc(Br)o2)c1,inactive
19,Cc1cccc(NC(=O)CN2CCN(CC(=O)NCC3(N4CCCCC4)CCCCC3)CC2)c1C,inactive
20,COCCN(C(=O)CC1CCCCC1)c1c(N)n(CC(C)C)c(=O)[nH]c1=O,inactive
21,CC1(C)C(=O)CCC2(C)C1=CCC1C2C(=O)CC2(C)C1CCC2(O)C(=O)CO (stereo not given),inactive
22,CCCCCCCCNS(=O)(=O)CCNC1CCCCC1,inactive
23,O=C(COC(=O)c1ccccn1)NNC(=O)c1ccc([N+](=O)[O-])cc1,inactive
24,COc1ccc(C(=O)CSc2nnc(-c3ccco3)o2)cc1,inactive
25,Cc1cccc(C)c1Nc1nnc(SCC(=O)NCCCN2CCCC2=O)s1,inactive

row,Compound,Potency
1,COc1cc(C=NNC(=O)c2cccnc2)ccc1OC(=O)c1ccccc1F,inactive
2,COc1ccc(CCNC(=O)COC(=O)C2CCCCC2)cc1,inactive
3,O=C1COc2ccc(C(=O)COC(=O)CCOc3ccccc3)cc2N1,inactive
4,COc1cccc(C(=O)Nc2ccc(N3CCCC3)cc2)c1,11.2 µM (active)
5,COCCCNC(=O)/C=C/c1ccc(OCc2c(F)cccc2Cl)cc1,inactive
6,COc1ccc(NC(=O)CCN2CCCC2)c(OC)c1,inactive
7,COc1ccc(OC)c(-c2csc(NC(=O)COC(=O)C3CC3)n2)c1,10 µM (active)
8,COc1ccc(S(=O)(=O)N2CCOCC2)cc1NC(=O)Cc1coc2cc(C)ccc12,inactive
9,CCOc1ccc(N2C(=O)CSC2=NC#N)cc1,inactive
10,Cc1ccc(-c2nn(-c3ccccc3)cc2C(=O)NCCCN2CCCC2=O)cc1,inactive
11,Cn1c(CN2CCOCC2)nc2cc(NC(=O)c3ccc(Cl)cc3)ccc21,2.82 µM (active)
12,O=C(COc1ccc([N+](=O)[O-])cc1)Nc1ccc(N2CCCC2)cc1,inactive
13,COc1ccc(OC)c(NC(=O)c2sc3nc(C)cc(C)c3c2N)c1,inactive
14,COc1ccc(C(=O)NC2CCCc3c2cnn3-c2cccc(C)c2C)c(OC)n1 (stereo not given),2.24 µM (active)
15,CN(C)CCCNC(=O)/C=C/c1ccc(OCc2c(F)cccc2Cl)cc1,2.82 µM (active)
16,CC(=O)NCCc1nc2cc(NC(=O)c3ccccc3)ccc2n1C,inactive
17,CCOC(=O)N1CCN(Cc2nc3cc(NC(C)=O)ccc3n2C)CC1,inactive
18,Cc1cc(C(=O)CSc2nc(N)cc(=O)[nH]2)c(C)n1CCc1ccc(Cl)cc1,11.2 µM (active)
19,COc1cccc(C(=O)Nc2c3c(nn2-c2cccc(C)c2C)CS(=O)(=O)C3)c1OC,inactive
20,Cc1c(NS(=O)(=O)c2cc(C(=O)NCCc3ccc(F)cc3)cc(Cl)c2Cl)c(=O)n(-c2ccccc2)n1C,inactive
21,CC(C)(C)OC(=O)N[C@H](C(=O)OC(C)(C)C)c1ccc(Br)cc1,inactive
22,Cc1cccc(Nc2nc(-c3ccccc3)cs2)n1,inactive
23,COC(=O)Cc1ccc(Oc2ncc(C(F)(F)F)cc2Cl)cc1,inactive
24,CC(=O)OCC(=O)C1(O)CCC2C3CC(C)C4=CC(=O)CCC4(C)C3C(O)CC21C (stereo not given),inactive
25,COc1ccc(CN2C(CC(=O)Nc3cccnc3)c3ccc(C(F)(F)F)cc3S2(=O)=O)cc1 (stereo not given),inactive

row,Compound,Potency
1,COc1ccc(OC)c(-n2c(=S)[nH]c3cc(C(=O)N4CCCCC4)ccc3c2=O)c1,inactive
2,COc1cc2[nH]c(=S)n(Cc3ccc(F)cc3)c(=O)c2cc1OC,inactive
3,CCOC(=O)C1=CN(Cc2ccc(Br)cc2)S(=O)(=O)N(C)C1C (stereo not given),inactive
4,c1cnc(Nc2nc(-c3ccc4ccccc4c3)cs2)nc1,inactive
5,CCCc1cc(=O)[nH]c(SCC(=O)c2cc(C)n(CCC)c2C)n1,inactive
6,COc1cccc(C(=O)Nc2ccc(N3CCN(C(=O)c4ccco4)CC3)cc2)c1,inactive
7,Cc1cc(F)ccc1S(=O)(=O)Nc1ccc(C(=O)N(C)Cc2ccco2)cc1,inactive
8,CC[C@]12c3[nH]c4ccc(OC)cc4c3CCN1C(=O)C(CC(=O)NCc1ccco1)C[C@@H]2C(=O)N1CCN(C(=O)C2CC2)CC1 (stereo not given in full),inactive
9,O=S(=O)(Nc1ccc(-n2cnnn2)cc1)c1ccc(Cl)cc1,inactive
10,CC(OC(=O)C1CC(=O)N(Cc2ccccc2)C1)C(=O)Nc1ccccc1[N+](=O)[O-] (stereo not given),inactive
11,COc1ccc(-c2csc(NC(=O)COC(=O)c3ccc(Br)o3)n2)cc1,inactive
12,C#CCOCCOCCOCCNc1nc(N2CCN(C(=O)Cn3cc(CCCCN)nn3)CC2)nc(N2CCN(C(=O)[C@H](CCCCN)n3cc(CCC(=O)O)nn3)CC2)n1,inactive
13,CCN(C(=O)CSc1cccc[n+]1[O-])c1ccccc1,inactive
14,COc1ccc(C2NCCCC2c2ccccc2)cc1 (stereo not given),inactive
15,COc1ccc(OC)c(-c2csc(NC(=O)C3=NNC(=O)CC3)n2)c1,0.891 µM (active)
16,NC(=S)NN=C1CCCC(C(F)(F)F)C1 (stereo not given),inactive
17,CCN(CC(=O)NC(C)C)C(=O)c1cc(S(=O)(=O)N2CCCCC2)ccc1N1CCCCC1,inactive
18,Fc1ccccc1-c1cc2cc3c(cc2cn1)OCO3,inactive
19,Cc1ncoc1C(=O)NCCC(c1ccccc1)c1ccccc1,inactive
20,CC(Cc1ccccc1)C(=O)N(C)Cc1ccccc1 (stereo not given),inactive
21,O=C(CCN1C(=O)c2ccccc2C1=O)Nc1ccncc1,inactive
22,Cc1cc(C(=O)NC2CCCc3c2cnn3-c2cccc(C)c2C)c(C)o1 (stereo not given),10 µM (active)
23,COc1cccc(/C(C)=N/Nc2ncc(Cl)cc2Cl)c1,inactive
24,COc1ccc(OCC(=O)Nc2ccc(N3CCC(C)CC3)cc2)cc1,inactive
25,O=C(NC(=S)Nc1ccc(Br)cc1F)C1CCCCC1,inactive

row,Compound,Potency
1,COc1cccc(/C=N/Nc2ncc(C(F)(F)F)cc2Cl)c1O,5.62 µM (active)
2,c1ccc(Nc2nc(-c3ccncc3)cs2)nc1,11.2 µM (active)
3,Cc1ccc(NC(=O)c2nc[nH]c2C(=O)N2CCCCC2)c(C(=O)c2ccccc2)c1,inactive
4,Cc1cc(=O)[nH]c(SCc2ccc(Cl)cc2)n1,inactive
5,CCCCn1c(N)c(N(CCOC)C(=O)c2cccc(S(=O)(=O)N3CCCCC3)c2)c(=O)[nH]c1=O,inactive
6,O=C(CSc1ncn[nH]1)Nc1ccc(Br)cc1Br,inactive
7,Cc1cc(C(=O)NNC(=O)c2ccccc2O)c(C)o1,inactive
8,Cc1cccc(C(=O)OC(C)C(=O)NC2CCCc3ccccc32)c1O (stereo not given),inactive
9,O=C(CN1CCN(S(=O)(=O)c2ccc(Cl)s2)CC1)N1CCCCC1,inactive
10,CCOC(=O)C1=CN(Cc2ccc(Br)cc2)S(=O)(=O)NC1C (stereo not given),inactive
11,COc1ccc(C(=O)NC2CC(C)(C)Cc3c2cnn3-c2ccccc2C)o1 (stereo not given),inactive
12,CC(C)CCn1c(=O)c2c(nc3n2CCCN3Cc2ccccc2)n(C)c1=O,11.2 µM (active)
13,O=[N+]([O-])c1ccc(N2CCOCC2)cc1,inactive
14,CO[C@H]1[C@@H]2C=CO[C@@H](O[C@H]3O[C@@H](CO)[C@H](O)[C@@H](O)[C@@H]3O)[C@@H]2[C@@]2(CO)O[C@@H]12,inactive
15,Cc1cccc(NC(=O)c2ccc([N+](=O)[O-])o2)c1,3.55 µM (active)
16,COc1cc(-n2c(=S)[nH]c3ccc(C)cc3c2=O)c(Cl)cc1Cl,10 µM (active)
17,COc1ccc(C(=O)Nc2ccc(N3CCC(C)CC3)cc2)cc1Br,inactive
18,O=c1[nH]c(=S)[nH]c(O)c1/C=C1\C=Nc2ccccc21,inactive
19,CC(C)CCn1c(CN(C)Cc2ccccc2)nc2c1c(=O)n(C)c(=O)n2C,inactive
20,Cn1c(=O)n(CCc2ccccc2)c(=O)c2c1nc1n2CCCN1c1ccccc1,inactive
21,CCC(=O)c1ccc(OCC(=O)Nc2ccc(N3CCCCC3)cc2)cc1,11.2 µM (active)
22,Cn1nccc1C(=O)NC1CCCc2c1cnn2-c1ccccc1F (stereo not given),0.891 µM (active)
23,O=C(/C=C/c1ccc(OCc2c(F)cccc2Cl)cc1)N1CCOCC1,inactive
24,COc1ccc(-n2c(C)cc(C(=O)CSc3nnc(-c4cccs4)o3)c2C)cc1,11.2 µM (active)
25,Cc1onc(NC(=O)c2ccc([N+](=O)[O-])o2)c1Br,inactive
